Measured values published in PubChem BioAssay AID1628 (Sanford-Burnham Center for Chemical Genomics, 2009).
Screen size: about 190,000 compounds; about 930 (0.49%) were called active.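 The calls were made as follows: active = z-score of insulin promoter reporter brightness in nuclei below -3 at 5 µM, with at least 500 cells counted; inconclusive = wells with under 500 cells, flagged as toxic or sparse; inactive = the rest.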 The list shows a part of the results. Potency and affinity values are given separately.

Assay: insulin promoter down-regulators in MIN6 cells, imaging, high-content screening, mouse beta cells (AID 1628)
Details: MIN6 insulin promoter GFP reporter, at 5 µM, stronger effect = lower value

SMILES	z-score
S=C(Nc1ccc(Nc2ccccc2)cc1)Nc1ccccn1	-3.32 (active)
Cc1ccc(CN2CCN(/N=C/C=C/c3ccccc3[N+](=O)[O-])CC2)cc1	-4.13 (active)
CCOc1cccc(NC(=O)Cc2cccs2)c1	-3.39 (active)
CCn1c2ccccc2c2nnc(SCC(=O)Nc3cc(C)on3)nc21	3.98 (inactive)
C/C(N)=C(/C#N)C(=O)CSc1nnnn1-c1ccc(C)cc1C	-3.38 (active)
CCCc1cc(-n2ccnc2)n2c(nc3ccccc32)c1C#N	5.52 (inactive)
COc1cc(OC)c(OC)cc1C#N	0.13 (inactive)
Cc1sc2ncnc(N3CCCCC3C)c2c1C (stereo not drawn)	-4.4 (active)
Cc1nnsc1C(=O)N/N=C/c1ccc2ccccc2c1O	-4.07 (active)
O=[N+]([O-])c1ccc(N(c2ccccc2)c2ccccc2)cc1	3.11 (inactive)
CSc1c(C#N)c(N)nc2sc(C(=O)c3ccc(Cl)c(Cl)c3)c(N)c12	5.56 (inactive)
CCN1CC=C2C(C#N)=C(N)C(C#N)(C#N)C(c3cc(Cl)ccc3Cl)C2C1 (stereo not drawn)	15.3 (inactive)
COCCCNc1c2c3c(cccc3[nH]c1=O)C(=O)c1ccccc1-2	13.6 (inactive)
Cc1ccc(-n2c(Cc3cccs3)nnc2SCC(=O)OC(C)C)cc1	3.05 (inactive)
CCCCCn1c(=O)c(-c2nc3ccccc3[nH]2)c(O)c2ccccc21	-5.3 (active)
COCCn1cc(C(=O)NCc2ccco2)c2c3ccccc3n(C)c2c1=O	2.09 (inactive)
Nc1c(C(=O)N/N=C/c2cccnc2)oc2nc(-c3ccccc3)cc(-c3ccco3)c12	4.08 (inactive)
c1ccc(-c2nnc3sc(CN4CCc5ccccc54)cn23)cc1	-0.03 (inactive)
O=c1oc2c(CN3CCCCC3)c(O)ccc2cc1-c1nc2ccccc2[nH]1	3.57 (inactive)
Cc1ccc(C2(C(F)(F)F)N=C3Sc4cc(C)ccc4N3C(=O)N2)cc1 (stereo not drawn)	3.48 (inactive)
CC1CCN(C(=O)CNS(=O)(=O)c2ccc(Br)s2)CC1	3.37 (inactive)
Cn1cc(/C=C2\SC(=S)N(NC(=O)c3cccc(Cl)c3)C2=O)c2ccccc21	7.3 (inactive)
O=C(NCCc1csc(-c2ccccc2)n1)c1ccccc1F	4.15 (inactive)
Cc1ccc2nc(C)c(C(=O)O)cc2c1	3.57 (inactive)
CC(OC(=O)c1ccc2ncsc2c1)C(=O)Nc1ncc(Cl)cc1Cl (stereo not drawn)	-5.12 (active)

SMILES	z-score
O=C(Nc1ccc(-c2csc(Nc3cccc(C(F)(F)F)c3)n2)cc1)c1cccc(C(F)(F)F)c1	-4.02 (active)
N#C/C(=C/c1ccc(N2CCCCCC2)o1)c1ccc(Cl)cc1	16.2 (inactive)
N#C/C(=C/c1ccc(-c2ccccc2)o1)c1nc(-c2cccs2)cs1	14.7 (inactive)
Nc1nc(-c2ccc(Cl)cc2)c(N=Nc2ccc(S(=O)(=O)N3CCOCC3)cc2)s1	3.8 (inactive)
CNC(=S)NNC(=O)c1oc2nc(-c3ccccc3)cc(-c3ccco3)c2c1N	3.41 (inactive)
O=C(NCCc1ccc(Cl)cc1)c1cccs1	1.56 (inactive)
Cc1cc(C)nc(NS(=O)(=O)c2ccc(NC(=O)c3ccc4c(c3)OCO4)cc2)n1	-0.38 (inactive)
Cc1cc2c(ncn2C)c(NS(=O)(=O)c2ccccc2Cl)c1C	-4.59 (active)
CCOC(=O)N1CCC(NC2CCCCCCC2)CC1	0.8 (inactive)
CC(=O)c1c(C)[nH]c(C(=O)OCC(=O)Nc2ccc(Cl)cc2[N+](=O)[O-])c1C	-3.98 (active)
CNC(=O)c1c(NC(=O)c2ccc(S(=O)(=O)N3CCCc4ccccc43)cc2)sc2c1CCN(C)C2	8.33 (inactive)
Cc1ccc(Nc2cc(C)nn2-c2nc(C)cc(=O)[nH]2)cc1	-3.51 (active)
CC1CN(C(=O)CCn2c(=O)oc3ccccc32)CC(C)O1 (stereo not drawn)	8.04 (inactive)
CCCN1C(=O)S/C(=C/c2ccc(N3CCOCC3)o2)C1=O	14.8 (inactive)
COc1ccccc1N1CCN(C/C(O)=C(\C#N)c2nc(-c3ccccc3)cs2)CC1	3.2 (inactive)
O=c1c(N2CCOCC2)c(N2CCOCC2)c1=O	3.02 (inactive)
Cc1cc(C)c2[nH]c(=O)c(CN(Cc3ccc4c(c3)OCO4)Cc3nnnn3C3CCCC3)cc2c1	-3.04 (active)
COc1ccc(N2CCN(C(=O)C3CCC(Cn4c(=S)[nH]c5ccccc5c4=O)CC3)CC2)cc1 (stereo not drawn)	-3.35 (active)
N=c1c2c(n(Cc3ccc([N+](=O)[O-])cc3)c3c1CCC3)CCCC2	-3.48 (active)
O=c1c2ccccc2c(C=Nc2ccccc2O)c(O)n1-c1nccs1	4.35 (inactive)
S=c1[nH]nc(-c2ccccc2)n1CC1CCCO1 (stereo not drawn)	3.06 (inactive)
O=C(CN1CCN(Cc2ccc3c(c2)OCO3)CC1)N1CCc2[nH]c3ccccc3c2C1	-4.04 (active)
CCOC(=O)CNC(=O)c1cn(C)c(=O)c2cc(OC)c(OC)cc12	3.18 (inactive)
Cc1cccc(NC(=O)Nc2ccc(C#N)cc2)n1	3.41 (inactive)
O=C1C2C3C=CC(C3)C2C(=O)N1CCC(=O)N1CCc2ccccc21 (stereo not drawn)	0.52 (inactive)

SMILES	z-score
CCOc1ccc(-n2c(SCC(=O)NC(C)CC)nc3n[nH]c(C)c3c2=N)cc1 (stereo not drawn)	3 (inactive)
COc1ccc(C(c2nnnn2Cc2ccccc2)N2CCN(c3nc4ccccc4s3)CC2)cc1 (stereo not drawn)	-5.01 (active)
CN(C)c1ccc(/C=C2\SC(=O)N(CCc3nnc(N)s3)C2=O)cc1	3.27 (inactive)
CN(C)S(=O)(=O)c1ccc(N2CCN(S(=O)(=O)c3ccc(F)cc3)CC2)c(Cl)c1	-3.39 (active)
COc1ccc(OCC(=O)Nc2ccc(S(=O)(=O)Nc3cc(C)nc(C)n3)cc2)cc1	3.12 (inactive)
O=C1C=C(c2ccccc2)C[C@H](c2cccs2)[C@H]1n1nnc([N+](=O)[O-])n1	-3.36 (active)
CCOC(=O)C1CCN(S(=O)(=O)c2ccc3c(c2)CCCN3C(C)=O)CC1	-4.86 (active)
Nc1c(C(=O)C2CC2)sc2nc(-c3cccs3)cc(C(F)(F)F)c12	15.5 (inactive)
COc1ccc(OC)c(C2C3CN(C(C)C)CC=C3C(C#N)=C(N)C2(C#N)C#N)c1 (stereo not drawn)	17.1 (inactive)
CCOC(=O)Cn1c(=O)c(-c2cc(Br)ccc2N)nc2ccccc21	6.82 (inactive)
O=c1[nH]c(CN2CCN(Cc3ccc4c(c3)OCO4)CC2)nc2sc3c(c12)CCC3	3.55 (inactive)
OC(CNCC1CCCO1)COc1ccc(OCC(O)CNCC2CCCO2)cc1 (stereo not drawn)	1.04 (inactive)
Cc1ccc(C(=O)NCCn2c(N)c(C#N)c3nc4ccccc4nc32)cc1	4.08 (inactive)
O=C(/C=C/c1cn(CC(O)CN2CCCCC2)c2ccccc12)c1cccs1 (stereo not drawn)	4.58 (inactive)
COC(=O)c1cc2c(-c3ccccc3)cc3ccccn3c-2c1C(=O)OC	3.3 (inactive)
Cc1ccc(Cn2nnc3c(=O)n(CC(=O)NCc4ccco4)cnc32)cc1	1.28 (inactive)
CCOc1ccc(-c2c(C#N)c(N)nc3sc(C(=O)c4ccccc4)c(N)c23)cc1	9.11 (inactive)
CCN(CC)S(=O)(=O)c1cccc(-c2nnc(SCCCC(=O)c3ccc(F)cc3)o2)c1	-4.17 (active)
Cc1ccccc1NC(=O)/C(=C\c1cccs1)NC(=O)c1ccco1	-5.39 (active)
Cc1nccn1CCc1n[nH]c(=S)n1Cc1ccccc1	-4.01 (active)
CCN1/C(=C\C=C(C(C)=O)C(C)=O)Sc2ccccc21	7.73 (inactive)
COc1ccc(C2C(Oc3ccccc3C)C(=O)N2Cc2ccc(F)cc2)cc1OC (stereo not drawn)	-5.19 (active)
CCCN(CCC)c1ccc(/C=C/c2ccc3cc(OCC)ccc3n2)cc1	5.3 (inactive)
COc1ccc(-c2csc(N(CCCN(C)C)C(=O)c3cccs3)n2)cc1	-4.21 (active)
CN1CC=C2C(C#N)=C(N)C(C#N)(C#N)[C@H](c3ccoc3)[C@H]2C1	12.4 (inactive)

SMILES	z-score
CCCCN(CC(=O)NCc1ccc(Cl)cc1)S(=O)(=O)c1ccc2c(c1)OCCO2	-4.37 (active)
COC(=O)c1cc(-c2c(C)oc3cc(O)ccc3c2=O)c(C)o1	0.55 (inactive)
Cc1[nH]c2ccccc2c1/C=N/Nc1ccc([N+](=O)[O-])cc1	13.9 (inactive)
COc1ccccc1CNC(=O)COC(=O)c1ccc(S(=O)(=O)N2CCCC2)cc1	-5.2 (active)
O=C(c1ccccn1)N1CCN(S(=O)(=O)c2ccc3ccccc3c2)CC1	3.58 (inactive)
CCN(CCCCN1C(=O)c2ccccc2C1=O)c1ccc2c(c1)C(=O)N(C)C2=O	-3.55 (active)
CCCN1CC=C2C(C#N)=C(N)C(C#N)(C#N)C(c3cccc(OC)c3OC)C2C1 (stereo not drawn)	8.86 (inactive)
O=c1[nH]c(-c2ccccn2)nc2sc(-c3ccccc3)cc12	-6.56 (active)
COc1ccc2c(C(=O)CN(C)C3CCCCC3)c[nH]c2c1	4.45 (inactive)
Cc1cc(C)c(C#N)c(SCC2COc3ccccc3O2)n1 (stereo not drawn)	3.48 (inactive)
COc1ccccc1NS(=O)(=O)c1cc([N+](=O)[O-])ccc1N/N=C/c1sc(N2CCOCC2)nc1-c1ccccc1	4.89 (inactive)
O=c1c([N+](=O)[O-])cccn1Cc1ccc(F)cc1Cl	3.36 (inactive)
CCN(CC)c1ccc2cc(-c3nc(-c4ccc(OC)cc4)cs3)c(=O)oc2c1	17 (inactive)
Cc1ccc(NC(=O)/C=C/c2ccc([N+](=O)[O-])s2)c(C)c1	13.3 (inactive)
O=C(/C=C/c1ccco1)Oc1cc(Br)cc(/C=N/NC(=O)c2ccccc2O)c1	-4.99 (active)
CCCCN(C)C(=S)Nc1ccsc1C(=O)OC	2.3 (inactive)
Clc1ccc(CSc2nnc(/C=C/c3ccccc3)o2)cc1	-4.41 (active)
Cn1c(N)cc(=O)n(Cc2ccccc2)c1=O	-5.18 (active)
CC1CN(S(=O)(=O)c2ccc(C(=O)Nc3sc4c(c3C(N)=O)CCN(C)C4)cc2)CC(C)O1 (stereo not drawn)	11 (inactive)
CC(C)(O)C(O)COc1c2ccoc2cc2oc(=O)ccc12 (stereo not drawn)	-0.51 (inactive)
COC(=O)c1cc(CSc2nc3ccc(C)cc3[nH]2)oc1C	-3.9 (active)
COc1ccc(Cc2nnc(NC(=O)Cc3cccs3)s2)cc1	3.48 (inactive)
O=C(/C=C/c1ccc(N2CCC(c3ccccc3)=N2)cc1)c1ccccc1	17.2 (inactive)
